We go through seven compounds from PubChem BioAssay (NCATS).

Values without a mark were called inactive. Results filed as inconclusive are left out. The source made the active and inactive calls. Unless noted, calls come from the whole dose curve; as a rule, active = well fitted curve in either direction with a large enough effect (not every such curve was filed as active); inconclusive = small, poorly fitted or top-dose-only effect, or another doubt; inactive = flat fitted curve, though single readings scatter.

The target of assay [1] is Lysosomal acid glucosylceramidase (Homo sapiens) (UniProt P04062). The assay is described as follows: Glucocerebrosidase-p2 (AID 348; in the data active = potency below about 10 µM; note: potency is the fitted concentration of half-maximal effect). The note with it: purified GBA, blue fluorogenic substrate, 40 min. The gist of the method:
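Compounds titrated from 0.6 nM upwards against 0.2 nM enzyme in pH 5.9 citric acid/KH2PO4, taurocholate, tween-20; blue fluorogenic substrate 80 uM, 40 min room temperature, stopped and read Ex 365/Em 440 for AC50.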

Assay [2] in a line: AP1 Signaling Pathway (AID 357).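 Note: ME-180 reporter cells stimulated with EGF at its EC50 level; % is set by controls: 0 for no effect and ±100 for the full control effect.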 The following applies: ME-180 AP-1-bla reporter, EGF-induced, beta-lactamase ratio, 5 h; at 7.69 µM (top of the series) unless noted. The gist of the method:
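Read-out was the 460nm/530nm emission ratio (excitation 405nm) after CCF4 loading for 2.5 hours at room temperature. Cells carried an AP-1-driven beta-lactamase reporter, were stimulated with EC50 EGF plus compound for 5 hours, and AC50 values came from titrations.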

In assay [3] the target is Cytochrome P450 1A2 (Homo sapiens) (UniProt P05177). The assay can be described thus: p450-cyp1a2 (AID 410; calls by dose curve; note: potency is the fitted concentration of half-maximal effect;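 for activity change, negative = inhibition: -100% = full effect of reference inhibitor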). The following applies: recombinant CYP1A2, luciferin-ME demethylation, luminescence; series mostly up to 11.4 µM. The procedure, abridged: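 Human CYP1A2 (20nM) demethylated Luciferin-ME at its Km (100uM) in 100mM KPO4. After 10 min compound preincubation, NADPH regeneration ran the reaction 60 min at room temperature. Luciferin was read by luminescence, normalized to 57 uM furafylline.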

Assay [4] in a line: NFAT Signaling Pathway (AID 444).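 Note: carbachol stimulus at about its EC50 of 1 µM final; % is set by controls: 0 for no effect and ±100 for the full control effect.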 The note with it: Jurkat NFAT-bla M1, carbachol, beta-lactamase ratio, 5 h; at 7.69 µM (top of the series) unless noted. The procedure, abridged: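 Jurkat cells with NFAT-driven β-lactamase reporter and co-expressed M1 receptor, stimulated with carbachol (final 1 uM, ~EC50), compound titration, 5 h at 37 °C. CCF4 loaded 1 h at RT; 460/530 nm ratio gave %activity and AC50.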

The nature of assay [5]: Stat Signaling Pathway (AID 446).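 Note: ME-180 cervical cancer cells given 40 pM IL-6 alongside compound; SIE-controlled beta-lactamase reporter measured as 460/530 nm FRET emission ratio; % is set by controls: 0 for no effect and ±100 for the full control effect.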 The following applies: ME-180 (cervical carcinoma) SIE beta-lactamase reporter, IL-6 stimulated, 5 h; at 7.69 µM (top of the series) unless noted. The procedure, abridged:
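ME-180 SIE-bla cells; overnight plating; cpd + IL-6 40 pM, 5 h, 37 C; LiveBLAzer 2.5 h RT; 460/530 nm emission ratio. Normalized to 300 pM IL-6 and 125 nM JAK inhibitor controls.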

Assay [6] addresses Glucocorticoid receptor (Homo sapiens) (UniProt P04150). The assay can be described thus: GR-GFP Redistribution (AID 450;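 active = compounds whose dose series gives a full or clear partial fitted curve of increased nuclear translocation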; note: potency is the fitted concentration of half-maximal effect). The following applies: U2OS GR-GFP nuclear translocation, laser cytometry, 2 h.
Assay [7] shares this target. The assay can be described thus: GR-EFC Redistribution (AID 451; calls by dose curve; note: potency is the fitted concentration of half-maximal effect). The note with it: CHO-K1 GR-EFC translocation, beta-gal luminescence, 2 h. The gist of the method:
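CHO-K1 cells expressing nuclear EA and GR-ED fragments of b-gal; compounds titrated up to 46 uM final, 2 h at 37 C. GR nuclear translocation read as complemented b-gal luminescence after 1 h RT detection.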

Assay [8] has as its target Mitogen-activated protein kinase 10 (Mus musculus) (UniProt Q61831). The assay is described as follows: JNK3 AlphaScreen Assay (AID 530).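 Note: kinase came from lysate of stimulated human HepG2 cells; signal reports phosphorylation of biotinylated GST-cJun 1-79 at Ser73 with 10 µM ATP; % is set by controls: 0 for no effect and ±100 for the full control effect.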 The following applies: JNK3 lysate, c-Jun phosphorylation; series mostly up to 11.4 µM. The gist of the method: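 qHTS format: compounds tested as titrations against IL-1beta/TNF-alpha-activated HepG2 lysate JNK3 with biotin-GST-cJun substrate and 10 uM ATP at room temperature. Loss of anti-phospho-cJun AlphaScreen signal indicates inhibition.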
In general terms: In Alpha technology, singlet oxygen from a donor bead excites a nearby acceptor bead.

For assay [9], the target named is 3',5'-cyclic-AMP phosphodiesterase 4B (Homo sapiens) (UniProt Q07343). The assay is described as follows: qHTS Assay for Inhibitors of PDE-IV (AID 607; active = well fitted activation curve with a large enough effect in the main read-out, with a control signal flat, not every such curve was filed as active; note: % of control where 0% means no effect). The note with it: HEK293 ACTOne CNG channel cells, membrane potential fluorescence; series mostly up to 22.9 µM. The procedure, abridged:
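ACTOne HEK293 cells carry a modified cAMP-gated CNG channel and express endogenous PDE4; plated 1000 cells/well, compounds up to 22.9 uM final. Membrane-potential dye fluorescence (ex 535/em 590) was read; parental cells received 10 uM forskolin + 100 uM RO 20-1724.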
Background: Quantitative high-throughput screening tests each substance at several concentrations.

The target of assay [10] is Cytochrome P450 3A4 (Homo sapiens) (UniProt P08684). The assay can be described thus: qHTS Assay for Inhibitors and Substrates of Cytochrome P450 3A4 (AID 884; active = well fitted curve in the direction sought with a large enough effect; an effect the other way counts as inactive or inconclusive; note: potency is the fitted concentration of half-maximal effect; nearly all actives have a fitted effect of over 50% in size). The following applies: recombinant CYP3A4, Luciferin-PPXE luminescence; series mostly up to 57.1 µM. The procedure, abridged:
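20 nM human CYP3A4 with 25 uM Luciferin-PPXE (at KM) in 200 mM KPO4, preincubated 10 min with compound; NADPH regeneration started a 60 min RT reaction. Luciferin detected by luminescence, normalized to 57 uM ketoconazole as full inhibition.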

Assay [11] shares this target. The assay is described as follows: qHTS Assay for Activators of Cytochrome P450 3A4 (AID 885; active = well fitted curve in the direction sought with a large enough effect; an effect the other way counts as inactive or inconclusive; note: nearly all actives have a fitted effect of over 65% in size). The note with it: recombinant CYP3A4, Luciferin-PPXE luminescence, 60 min; series mostly up to 11.4 µM. The gist of the method: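 20nM CYP3A4 + 25uM Luciferin-PPXE (=KM), 200mM KPO4; cpd 10 min RT; NADPH regen, 60 min RT; stop w/ detection buffer, 20 min; luminescence. Normalized to 57 uM ketoconazole.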

In assay [12] the target is Cytochrome P450 2D6 (Homo sapiens) (UniProt P10635). The assay is described as follows: qHTS Assay for Inhibitors and Substrates of Cytochrome P450 2D6 (AID 891; active = well fitted curve in the direction sought with a large enough effect; an effect the other way counts as inactive or inconclusive; note: potency is the fitted concentration of half-maximal effect; nearly all actives have a fitted effect of over 60% in size). The following applies: recombinant CYP2D6, luciferin-ME EGE luminescence; series mostly up to 11.4 µM. The procedure, abridged:
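Human CYP2D6 (5 nM) with 30 uM Luciferin-ME EGE (at Km) in 100 mM KPO4, compound preincubated 10 min, then NADPH regeneration system for 60 min at room temperature. Luciferin read by luminescence; normalized to 1.43 uM quinidine.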

For assay [13], the target named is Cytochrome P450 2C19 (Homo sapiens) (UniProt P33261). The assay can be described thus: qHTS Assay for Inhibitors and Substrates of Cytochrome P450 2C19 (AID 899; active = well fitted curve in the direction sought with a large enough effect; an effect the other way counts as inactive or inconclusive; note: potency is the fitted concentration of half-maximal effect; nearly all actives have a fitted effect of over 60% in size). The following applies: recombinant CYP2C19, luciferin-H EGE luminescence; series mostly up to 11.4 µM. The gist of the method:
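Signal comes from luciferase acting on luciferin released by CYP2C19-mediated hydroxylation of Luciferin-H EGE, 10uM (KM). Assay mix: 5nM enzyme, 50mM KPO4; 60 min at 37C with NADPH regeneration. Data normalized against 57uM ketoconazole.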

Glucocorticoid receptor (Homo sapiens), sequence (P04150 whole entry, looked up): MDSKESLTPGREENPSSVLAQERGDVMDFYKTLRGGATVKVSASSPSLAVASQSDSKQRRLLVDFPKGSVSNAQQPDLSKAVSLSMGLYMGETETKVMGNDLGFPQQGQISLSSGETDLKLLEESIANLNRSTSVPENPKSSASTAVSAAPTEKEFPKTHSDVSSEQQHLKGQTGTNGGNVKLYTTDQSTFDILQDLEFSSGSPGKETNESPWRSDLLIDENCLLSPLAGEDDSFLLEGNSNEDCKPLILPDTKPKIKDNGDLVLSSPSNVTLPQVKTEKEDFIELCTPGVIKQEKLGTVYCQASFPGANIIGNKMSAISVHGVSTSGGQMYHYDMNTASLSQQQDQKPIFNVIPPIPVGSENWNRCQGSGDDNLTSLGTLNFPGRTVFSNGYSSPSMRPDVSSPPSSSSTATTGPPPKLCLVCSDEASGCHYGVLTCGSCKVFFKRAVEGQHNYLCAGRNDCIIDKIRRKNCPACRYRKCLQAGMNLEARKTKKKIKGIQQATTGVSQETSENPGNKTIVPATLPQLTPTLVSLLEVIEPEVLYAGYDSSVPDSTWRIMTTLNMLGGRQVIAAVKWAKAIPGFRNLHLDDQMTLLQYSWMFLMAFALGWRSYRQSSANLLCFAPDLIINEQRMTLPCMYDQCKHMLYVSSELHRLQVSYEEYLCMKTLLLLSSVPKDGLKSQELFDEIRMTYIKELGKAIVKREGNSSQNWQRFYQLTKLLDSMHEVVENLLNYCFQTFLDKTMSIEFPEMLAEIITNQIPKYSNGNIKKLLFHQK
3',5'-cyclic-AMP phosphodiesterase 4B (Homo sapiens), sequence (Q07343 whole entry, looked up): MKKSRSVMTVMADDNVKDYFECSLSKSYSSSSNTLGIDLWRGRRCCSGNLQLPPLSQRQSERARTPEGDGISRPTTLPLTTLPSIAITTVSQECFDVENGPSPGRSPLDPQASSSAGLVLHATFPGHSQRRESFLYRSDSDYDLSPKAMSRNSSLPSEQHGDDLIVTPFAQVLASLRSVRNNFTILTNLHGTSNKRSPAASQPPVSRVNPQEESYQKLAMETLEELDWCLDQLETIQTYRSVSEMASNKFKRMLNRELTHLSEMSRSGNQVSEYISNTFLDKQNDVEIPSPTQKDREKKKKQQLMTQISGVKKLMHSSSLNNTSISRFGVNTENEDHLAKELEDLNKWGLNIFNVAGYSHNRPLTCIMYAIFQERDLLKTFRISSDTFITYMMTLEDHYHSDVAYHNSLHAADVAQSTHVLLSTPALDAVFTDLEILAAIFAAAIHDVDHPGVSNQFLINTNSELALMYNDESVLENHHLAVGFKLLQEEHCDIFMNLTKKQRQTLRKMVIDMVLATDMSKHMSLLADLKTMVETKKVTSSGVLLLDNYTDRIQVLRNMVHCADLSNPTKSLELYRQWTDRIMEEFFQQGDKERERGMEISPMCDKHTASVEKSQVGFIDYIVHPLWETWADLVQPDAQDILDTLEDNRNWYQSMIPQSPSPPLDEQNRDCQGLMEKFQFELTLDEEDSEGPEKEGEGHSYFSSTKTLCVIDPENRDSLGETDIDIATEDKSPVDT
Cytochrome P450 1A2 (Homo sapiens), sequence (P05177 whole entry, looked up): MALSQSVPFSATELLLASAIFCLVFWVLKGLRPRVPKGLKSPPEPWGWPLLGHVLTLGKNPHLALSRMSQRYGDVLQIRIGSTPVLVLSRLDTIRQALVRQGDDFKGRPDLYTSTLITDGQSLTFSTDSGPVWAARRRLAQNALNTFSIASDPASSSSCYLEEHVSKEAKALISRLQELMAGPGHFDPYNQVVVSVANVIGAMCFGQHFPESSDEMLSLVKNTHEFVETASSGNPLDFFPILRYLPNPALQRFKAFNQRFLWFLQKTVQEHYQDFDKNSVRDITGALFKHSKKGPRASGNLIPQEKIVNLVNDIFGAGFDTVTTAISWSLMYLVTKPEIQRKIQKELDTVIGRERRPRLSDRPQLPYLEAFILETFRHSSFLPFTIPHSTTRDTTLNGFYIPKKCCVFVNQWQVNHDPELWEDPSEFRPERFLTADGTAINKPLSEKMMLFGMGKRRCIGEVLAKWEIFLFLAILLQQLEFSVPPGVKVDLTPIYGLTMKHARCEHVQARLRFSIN
Lysosomal acid glucosylceramidase (Homo sapiens), sequence (P04062 whole entry, looked up): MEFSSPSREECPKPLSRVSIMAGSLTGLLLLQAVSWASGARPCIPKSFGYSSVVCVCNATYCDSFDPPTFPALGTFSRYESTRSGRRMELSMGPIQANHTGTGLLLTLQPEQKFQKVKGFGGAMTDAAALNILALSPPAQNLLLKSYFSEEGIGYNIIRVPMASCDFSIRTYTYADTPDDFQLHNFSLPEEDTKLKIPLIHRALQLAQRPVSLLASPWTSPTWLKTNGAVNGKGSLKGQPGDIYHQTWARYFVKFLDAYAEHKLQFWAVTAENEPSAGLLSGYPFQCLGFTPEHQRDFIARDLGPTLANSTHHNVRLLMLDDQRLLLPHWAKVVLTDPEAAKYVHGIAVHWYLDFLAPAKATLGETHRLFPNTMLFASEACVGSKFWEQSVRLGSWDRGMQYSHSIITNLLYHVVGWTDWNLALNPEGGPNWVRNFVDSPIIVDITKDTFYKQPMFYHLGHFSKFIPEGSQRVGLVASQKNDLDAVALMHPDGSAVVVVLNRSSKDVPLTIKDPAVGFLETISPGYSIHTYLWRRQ
Cytochrome P450 3A4 (Homo sapiens), sequence (P08684 whole entry, looked up): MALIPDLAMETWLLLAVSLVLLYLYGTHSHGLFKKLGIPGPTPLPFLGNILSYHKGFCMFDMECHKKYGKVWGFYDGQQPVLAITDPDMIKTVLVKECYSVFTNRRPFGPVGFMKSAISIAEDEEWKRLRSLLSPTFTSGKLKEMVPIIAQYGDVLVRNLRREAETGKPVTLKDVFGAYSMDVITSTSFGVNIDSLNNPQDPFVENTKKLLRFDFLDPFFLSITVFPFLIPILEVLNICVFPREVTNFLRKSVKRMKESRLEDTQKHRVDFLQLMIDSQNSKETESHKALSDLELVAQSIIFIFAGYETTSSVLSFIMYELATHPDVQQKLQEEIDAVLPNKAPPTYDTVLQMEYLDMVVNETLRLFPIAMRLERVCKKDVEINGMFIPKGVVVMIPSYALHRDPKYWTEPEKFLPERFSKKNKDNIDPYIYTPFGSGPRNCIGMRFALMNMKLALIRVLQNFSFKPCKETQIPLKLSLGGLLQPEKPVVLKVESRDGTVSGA
Cytochrome P450 2C19 (Homo sapiens), sequence (P33261 whole entry, looked up): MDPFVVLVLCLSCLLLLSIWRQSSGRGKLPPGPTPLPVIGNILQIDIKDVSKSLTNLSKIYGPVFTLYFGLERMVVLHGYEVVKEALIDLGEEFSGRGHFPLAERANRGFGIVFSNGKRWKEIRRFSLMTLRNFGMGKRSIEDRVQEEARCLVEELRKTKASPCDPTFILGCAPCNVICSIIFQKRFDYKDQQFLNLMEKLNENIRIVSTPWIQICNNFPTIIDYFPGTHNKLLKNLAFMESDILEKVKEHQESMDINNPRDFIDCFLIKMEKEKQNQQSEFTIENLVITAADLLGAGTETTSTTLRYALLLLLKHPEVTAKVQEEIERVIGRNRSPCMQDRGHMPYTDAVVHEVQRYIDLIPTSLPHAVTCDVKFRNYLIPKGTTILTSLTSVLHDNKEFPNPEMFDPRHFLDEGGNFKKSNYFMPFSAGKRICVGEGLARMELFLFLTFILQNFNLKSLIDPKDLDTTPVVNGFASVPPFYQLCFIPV
Cytochrome P450 2D6 (Homo sapiens), sequence (P10635 whole entry, looked up): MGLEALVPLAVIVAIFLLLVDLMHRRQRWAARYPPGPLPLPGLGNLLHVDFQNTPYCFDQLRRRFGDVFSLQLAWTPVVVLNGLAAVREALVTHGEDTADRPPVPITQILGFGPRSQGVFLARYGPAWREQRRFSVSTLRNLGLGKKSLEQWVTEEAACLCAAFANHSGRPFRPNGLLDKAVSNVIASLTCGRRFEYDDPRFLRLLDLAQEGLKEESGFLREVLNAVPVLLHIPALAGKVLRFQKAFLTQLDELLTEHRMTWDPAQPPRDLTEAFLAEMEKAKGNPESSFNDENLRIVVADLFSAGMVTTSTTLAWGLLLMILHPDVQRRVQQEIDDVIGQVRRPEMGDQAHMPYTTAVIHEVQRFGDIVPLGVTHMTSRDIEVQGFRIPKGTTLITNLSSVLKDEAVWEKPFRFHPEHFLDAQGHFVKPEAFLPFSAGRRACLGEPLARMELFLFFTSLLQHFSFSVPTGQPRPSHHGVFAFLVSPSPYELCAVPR

As to `CSC1(SC2=NCCN2)SC2(NCCN2)S1`, the Potency in assay [1] is over 11.4 µM; in assay [3], 0.398 µM (active); in assay [6], over 46 µM; in assay [7], over 9.22 µM; in [10], 1.26 µM (active); in assay [12] it was 3.98 µM (active). Further, the Potency in [13] is 1.58 µM (active). In addition, the activity change, negative = inhibition is -0.329% in assay [2] and -0.372% in assay [4]. For the same compound, the activity, negative = inhibition in assay [5] is 5.32%. Further, the Potency result in [8], in assay [9] and in assay [11] was “inactive” in each case.
As to `C/C(=N/Nc1ccc2ccccc2n1)c1ccccc1O`, the Potency in [1] was over 11.4 µM; in assay [3], 1.58 µM (active); in assay [6] it was over 46 µM; in assay [7], over 9.22 µM; in assay [10], 3.16 µM (active); in assay [12], 0.794 µM (active). Moreover, the results for the activity change, negative = inhibition in assay [2] and in [4] were 5.21% and 2.32%, respectively. In addition, in assay [5], the activity, negative = inhibition was 7.92%. The Potency entry in assay [8], in [9] and in assay [11] was “inactive” each time.
`CC(C)c1ccccc1S(=O)c1ccccc1C(C)(C)O` (centres undefined): the Potency in [1] was over 11.4 µM; in assay [6] it was over 46 µM; in assay [7], over 9.22 µM. Besides, the values for the activity change, negative = inhibition in [2], in [3] and in assay [4] were -11.8%, -10.7% [at 2.29 µM] and 20.3%, respectively. Further, the activity, negative = inhibition in [5] was 2.89%. In addition, the Potency entry in [8], in assay [9] and in assay [11] was “inactive” throughout.
In the case of `O=C(CC(=O)c1ccncc1)c1ccccc1`, the Potency in assay [1] was over 11.4 µM; in [3] it was 0.1 µM (active); in assay [6], over 46 µM; in assay [7] it was over 9.22 µM; in assay [10], 3.16 µM (active); in assay [13] it was 0.398 µM (active). In addition, the activity change, negative = inhibition is 4.49% in [2] and 13.8% in assay [4]. For the same compound, in assay [5], the activity, negative = inhibition was 4.76%. Besides, the Potency entry in assay [8], in assay [9] and in assay [11] was “inactive” in each case.
On to `N=C(N)S[C@H]1c2ccccc2-c2cc([N+](=O)[O-])ccc21`, for which the Potency in assay [1] was over 11.4 µM; in assay [3], 0.158 µM (active); in assay [6], over 46 µM; in assay [7], over 9.22 µM; in assay [10], 5.01 µM (active). In addition, the activity change, negative = inhibition in assay [2] was -7.27%; in assay [4] it was -0.855%. Moreover, the activity, negative = inhibition in [5] was -2.76%. Further, the Potency result in assay [8], in assay [9] and in assay [11] was “inactive” each time.
`CC(C)N1CCN(c2ccncc2S(=O)(=O)N2CCCCC2)CC1`: the Potency in assay [1] is over 11.4 µM; in assay [6] it was over 46 µM; in [7] it was over 9.22 µM; in assay [10] it was 3.16 µM (active). Besides, the activity change, negative = inhibition in assay [2] was 0.726%; in [3], -17% [at 2.29 µM]; in assay [4], -81.6% (active). Further, in [5], the activity, negative = inhibition is -6.7%. Also, the Potency entry in assay [8], in [9] and in assay [11] was “inactive” each time.
Consider `CCCCNc1nc(SC)nc2nc[nH]c12`, for which the Potency was over 11.4 µM in [1], 0.316 µM (active) in assay [3], over 46 µM in assay [6] and over 9.22 µM in assay [7]. Also, the activity change, negative = inhibition in [2] was 1.1%; in assay [4], 9.44%. In addition, in [5], the activity, negative = inhibition is -3.88%. Also, the Potency result in assay [8], in assay [9] and in [11] was “inactive” throughout.
